Source: PubChem
In the library only some 6.2% were active in any assay of this set; here they are far more common.
HT1080 IDH1KD tx: kills HT-1080 cells with IDH1 knockdown | HT-1080 IDH1 knockdown viability, ATP luminescence, 48 h | Potency, µM (highest dose often 46.1 µM), for inactives: at the highest dose activity, negative = toxicity, usual class: cytotoxic | 360,000 compounds, 2% hits | AID 686971;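 note: 0% = DMSO wells and -100% = cell-free medium wells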
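Cytotoxicity counter-line: IDH1KD HT-1080, 48 h, CellTiter-Glo. Curves classed by r2, magnitude and activity.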
HT1080NT lethal: kills 2HG-producing HT-1080-NT fibrosarcoma cells; HT-1080-NT fibrosarcoma viability, CellTiter-Glo ATP luminescence, 48 h; Potency, µM (doses to about 46.1 µM), inactives show top-dose activity, negative = less viability, usual class: cytotoxic; 360,000 compounds, 1.6% hits; AID 686970;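 note: NT is the 2HG producing partner of a matched IDH1 knockdown line; 0% = DMSO-treated cells and -100% = media-only wells without cells; nearly all actives have a fitted effect of over 55% in size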
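HT-1080-NT fibrosarcoma cells (2HG-overproducing), 750 cells/well in RPMI with 5% FBS, dosed after 2 h and incubated 48 h at 37C. CellTiter-Glo luminescence normalized to DMSO and no-cell wells; concentration-response curves fitted and classed.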
KB-V1 cytotox: kills drug-selected multidrug resistant KB-V1 cells. 400,000 compounds, 3.4% hits. KB-V1 MDR cells viability, CellTiter-Glo, 72 h. Potency, µM (top dose mostly 46.1 µM), actives largely listed as cytotoxic. AID 1347076; note: % is set by controls: 0 for no effect and ±100 for the full control effect; nearly all actives have a fitted effect of over 60% in size
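KB-V1 MDR subline cells in DMEM (phenol-red free, 10% FBS) exposed to compounds in qHTS concentration series for 72 h at 37 degrees C. Viability read by CellTiter-Glo luminescence; concentration-effect curves fitted after normalization and correction.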
KB-3-1 tox: KB-3-1 parental cell cytotoxicity | Potency, µM (doses to about 46.1 µM), usual class: cytotoxic | 400,000 compounds, 1.4% hits | KB-3-1 viability, CellTiter-Glo ATP luminescence, 72 h; note: % is set by controls: 0 for no effect and ±100 for the full control effect; nearly all actives have a fitted effect of over 60% in size
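KB-3-1 parental drug-naive adenocarcinoma cells in DMEM/10% FBS, incubated 72 h at 37 C with pin-transferred compounds across a concentration series. Viability by CellTiter-Glo luminescence; concentration-response curves fitted after normalization.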
ATXN2 expr inh: ATXN2 expression inhibition. AID 1745845. Potency, µM (doses to about 57 µM), inactives show at the highest dose activity change, negative = inhibition, most hits filed as inhibitors. HEK-293 ATXN2-luciferase reporter, luminescence, 24 h. 360,000 compounds, 0.72% hits; note: % is set by controls: 0 for no effect and ±100 for the full control effect; nearly all actives have a fitted effect of over 55% in size
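ATXN2-luciferase reporter cells (luciferase flanked by upstream and downstream ATXN2 gene portions) were treated 24 h at 37 °C with compounds at up to 57 uM. SteadyGlo luminescence gave expression; GF-AFC fluorescence gave viability.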
ATXN viability: reduces viability in counter-screen for ATXN expression inhibitors; S2 cells (HEK-293 line with an ATXN2-luciferase reporter) viability, CellTiter-Fluor protease fluorescence, 24 h; Potency, µM (series often up to 56.7 µM), actives largely listed as cytotoxic; 400,000 compounds, 0.49% hits; note: nearly all actives have a fitted effect of over 40% in size
* marks the source's active call; other numbers are inactive results; i = inactive; ? = inconclusive; nt = no result shown; [ ] = remark or other dose. Calls come from the whole dose curve; as a rule, active = well fitted curve in the direction sought with a large enough effect; inconclusive = small, poorly fitted or top-dose-only effect, or another doubt; inactive = no such curve, though single readings can be large; an effect the other way counts as inactive or inconclusive. Potency is the fitted concentration of half-maximal effect.

SMILES | HT1080 IDH1KD tx | HT1080NT lethal | KB-V1 cytotox | KB-3-1 tox | ATXN2 expr inh | ATXN viability
COc1ccccc1COCC(O)CN(Cc1ccco1)Cc1ccccc1O (stereo not drawn) | -19% | 0% | 7.3µM* | i | -6% | i
Cc1cccc(CN2CCC(n3nccc3NC(=O)CCCc3ccccc3)CC2)c1 | -23% | -12% | ? | i | nt | i
C=CCC[C@H](Cc1ccc(F)cc1)C(=O)OC[C@@H](NC(=O)[C@@H](CC=C)CC(=O)N(CCO)Cc1ccccc1)C(C)(C)C | ? | ? | ? | ? | ? | 20µM*
Cc1ccc2nc(C)cc(Nc3ccc([N+](=O)[O-])cc3)c2c1 | ? | -13% | i | ? | ? | ?
C=C1NN(Cc2ccccc2)C(=O)N1c1ccc(OCc2ccccc2)cc1 | nt | nt | i | i | nt | nt
O=C(CSc1cccc2cccnc12)OCC(=O)c1ccccc1 | 33µM* | 29µM* | i | i | -10% | i
COc1ccc(Cc2noc(CN3CCC(c4ccncc4)CC3)n2)cc1OC | ? | -27% | 18µM* | ? | nt | i
C=CCn1c(=O)c(C(=O)Nc2cccnc2)c(O)c2ccccc21 | 0% | 9% | ? | i | -7% | i
CC1=CC(C)(C)N(C(=O)c2ccc(F)cc2)c2cc3c(cc21)OCO3 | 4% | -1% | 13µM* | 21µM* | -7% | i
CCc1ccc2nc(N(CCCN(C)C)C(=O)c3ccc(S(=O)(=O)N4CCCc5ccccc54)cc3)sc2c1 | ? | ? | 9.2µM* | ? | ? | ?
CC1=C(C(=O)N(C(C)C)C(C)C)CC(CC(=O)NCc2cccc3ccccc23)C(=O)N1Cc1ccc(C(C)(C)C)cc1 (stereo not drawn) | ? | ? | ? | 23µM* | ? | ?
CN(C)c1ncc(S(=O)(=O)c2ccccc2)c(-c2ccc(Cl)cc2Cl)n1 | -2% | 4% | 15µM* | i | 4% | i
CCOc1ccc(NCc2cccn2-c2nnc(N3CCC(C(=O)NCCCN4CC(C)CC(C)C4)CC3)s2)cc1 (stereo not drawn) | ? | 21µM* | i | i | 32µM* | ?
C=Cc1ccc(Cn2c(SCC(=O)N3CCN(c4ccc(F)cc4)CC3)nc3ccccc32)cc1 | nt | nt | i | i | -1% | i
Cc1ccc(NS(=O)(=O)c2cc(C(=O)N3CCc4ccccc4C3)ccc2Cl)cc1 | -25% | ? | 16µM* | i | -19% | i
COC(=O)c1ccc(/C=N/N2CCN(Cc3ccc(C)cc3C)CC2)cc1 | 2% | 5% | 18µM* | i | -19% | i
CCOC(=O)c1c(NC(=O)C2COc3ccccc3O2)sc(C(C)=O)c1C (stereo not drawn) | 1%[9.24 µM] | -18% | i | i | -16% | i
COc1ccc(NCc2cc3cc4c(cc3n(CC(=O)Nc3ccc(C)c(C)c3)c2=O)OCO4)cc1 | nt | nt | i | ? | -3% | i
COc1cccc(-c2nnc3sc(-c4cccs4)nn23)c1 | 4% | 5% | i | i | 20% | ?
CCOC(=O)c1ccc(S(=O)(=O)N2CCC(C(=O)NCC3COc4ccccc4O3)CC2)cc1 (stereo not drawn) | -3% | -7% | i | i | nt | i
COc1cccc(C(CC(=O)Nc2cccc3ccccc23)NC(=O)c2ccccc2)c1 (stereo not drawn) | ? | ? | 5.8µM* | i | ? | ?
CC(=O)Nc1ccc(Nc2nc(Nc3ccc(Cl)cc3)nc(N3CCOCC3)n2)cc1 | nt | nt | i | i | nt | nt
COc1ccccc1NC(=O)C1=C(C)Nc2nc3ccccc3n2C1c1ccccc1Cl (stereo not drawn) | nt | nt | ? | i | 4% | i
CN(NC(=O)Nc1ccc(Cl)cc1)c1ncc(C(F)(F)F)cc1Cl | ? | ? | 16µM* | ? | 2% | i
O=C(CSc1ncc2c(n1)-c1ccccc1N(Cc1ccc(F)cc1)S2(=O)=O)NCCc1ccccc1 | nt | nt | i | i | 7% | i
SMILES | HT1080 IDH1KD tx | HT1080NT lethal | KB-V1 cytotox | KB-3-1 tox | ATXN2 expr inh | ATXN viability
COCCNC(=O)C1(C)Cc2c(-c3cccc(C(F)(F)F)c3)ccnc2O1 (stereo not drawn) | 21µM* | ? | i | ? | 0% | i
COC(=O)c1ccc(OCC2c3cc(OC)c(OC)cc3CCN2C(=O)c2ccccc2F)cc1 (stereo not drawn) | nt | nt | i | i | -23% | i
Cc1ccc(-n2cccc2C(=O)NS(=O)(=O)c2ccc(C)cc2)cc1 | -2% | -1% | i | i | 14% | i
O=C1/C(=C/c2cccnc2)CCc2c1[nH]c1ccccc21 | 13µM* | 15µM* | 13µM* | i | 9% | i
Cc1ccccc1C(=O)N1CCN(c2ccc(NC(=O)c3ccc([N+](=O)[O-])o3)cc2)CC1 | 2.6µM* | 1.3µM* | ? | 5.8µM* | -28% | ?
CN(C)S(=O)(=O)N1CCC(Oc2ccc(C(=O)N3CCCCCCC3)cc2)CC1 | -4% | -4% | 10µM* | ? | 30% | i
COc1ccc2nc3sc(C(=O)NCCCN4CCc5ccccc5C4)cc3cc2c1 | -13% | -12% | 5.8µM* | i | -23% | ?
COc1ccc(C(=O)Nc2ccc3c(c2)N(C2CCCC2)C(=O)c2ccccc2S3)cc1OC | nt | nt | i | i | 95% | ?
COc1ccc(CN(Cc2ccccc2)C(=O)c2ccno2)cc1COc1ccc(NC(C)=O)cc1 | 7% | -1% | nt | nt | nt | nt
CCc1noc(C)c1C(=O)N(CC)CC(=O)NCc1ccc(F)cc1 | 4% | 10% | i | i | nt | i
COCCNC(=O)C(c1cccs1)N(Cc1cccs1)C(=O)Cn1nnc2ccccc21 (stereo not drawn) | 5% | 11% | i | i | 6% | i
O=C(CSc1nnc(NC(=O)c2ccco2)s1)NC1CCCCC1 | -2% | 2% | 23µM* | i | 4% | i
Cc1ccc(C2CC(C(F)(F)F)n3nc(C(=O)NCc4c(C)nn(C)c4C)c(Cl)c3N2)cc1 (stereo not drawn) | ? | ? | 5.8µM* | 21µM* | ? | i
CCOc1ccc(N=Cc2c(C)[nH]n(-c3nc4ccccc4[nH]3)c2=O)cc1 | 3.7µM* | 5.2µM* | ? | ? | -36% | i
OC(CN1CCN(c2ccccn2)CC1)Cn1c2ccc(Cl)cc2c2cc(Cl)ccc21 (stereo not drawn) | 16µM* | ? | ? | ? | -15% | i
CC(=O)C1=C(C)OC(N)=C(C#N)C1c1cc([N+](=O)[O-])ccc1Cl (stereo not drawn) | ? | 16µM* | i | i | -24% | i
CCc1nc2ccc(C(=O)Nc3ccc4c(c3)OCC(=O)N4)cn2c1N(CC)Cc1cccc(Br)c1 | -11% | ? | i | i | ? | 40µM*
COc1ccc(-c2cc(C)no2)cc1S(=O)(=O)Nc1c(C)cc(C)cc1C | nt | nt | i | i | nt | nt
C=CCn1c(O)c(N=NC(=S)Nc2ccccc2F)c2cc(S(=O)(=O)N3CCOCC3)ccc21 | ? | ? | ? | ? | -36% | i
